Results: PubChem BioAssay AID1159580 (chemical genetic matrix, 2015)
In all, about 5,500 compounds went through this assay and about 2,000 (36%) were called active. Inconclusive results (about 18%) are left out. Rule as the data show it: active = normalized growth mostly below about 0.91 (no sharp cut-off); inconclusive = no clear call, values can overlap the other calls; inactive = mostly above about 0.92. Some of the results follow.

Assay: chemical genetic growth profiling, strain panel (AID 1159580);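 also: tested at 20 µM; growth read once vehicle control cultures reached saturation at 30 °C; 1 = growth at the plate median or of vehicle wells; lower values mean less growth of the strain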
Details: growth OD

Measured: normalized growth

CN(C)CC/C=C1\c2ccccc2Sc2ccc(Cl)cc21
active: S. cerevisiae deletion strains, locus YJR066W, strain TOR1, active compounds read low 0.815 | S. cerevisiae deletion strains, locus YKL160W, strain elf1, active compounds read low 0.867 | S. cerevisiae deletion strains, locus YLR027C, strain aat2, active compounds read low 0.881 | S. cerevisiae deletion strains, locus YLR039C, strain RIC1, active compounds read low 1.5 [resistant] | S. cerevisiae deletion strains, locus YLR258W, strain gsy2, active compounds read low 0.894 | S. cerevisiae deletion strains, locus YLR262C, strain YPT6, active compounds read low 1.62 [resistant] | S. cerevisiae deletion strains, locus YLR342W, strain FKS1 (second series), active compounds read low 0.667 | S. cerevisiae deletion strains, locus YLR342W, strain FKS1, active compounds read low 0.724 | S. cerevisiae deletion strains, locus YLR370C, strain arc18, active compounds read low 0.749 | S. cerevisiae deletion strains, locus YLR418C, strain cdc73, active compounds read low 0.661 | S. cerevisiae deletion strains, locus YMR058W, strain fet3, active compounds read low 0.775 | S. cerevisiae deletion strains, locus YMR231W, strain pep5, active compounds read low 0.0779 | S. cerevisiae deletion strains, locus YNL209W, strain ssb2, active compounds read low 0.665 | S. cerevisiae deletion strains, locus YOL006C, strain TOP1, active compounds read low 0.42 | S. cerevisiae deletion strains, locus YOR070C, strain gyp1, active compounds read low 0.804 | S. cerevisiae deletion strains, locus YOR083W, strain WHI5, active compounds read low 0.735 | S. cerevisiae deletion strains, locus YOR106W, strain vam3, active compounds read low 0.393 | S. cerevisiae deletion strains, locus YOR270C, strain vph1, active compounds read low 0.41 | S. cerevisiae deletion strains, locus YOR290C, strain snf2, active compounds read low 0.818 | S. cerevisiae deletion strains, locus YPL051W, strain arl3, active compounds read low 0.76 | S. cerevisiae deletion strains, locus YPL078C, strain atp4, active compounds read low 0.835 | S. cerevisiae deletion strains, locus YPL106C, strain sse1, active compounds read low 0.802 | S. cerevisiae deletion strains, locus YPR163C, strain tif3, active compounds read low 0.827
inactive: S. cerevisiae deletion strains, locus YJR043C, strain POL32, active compounds read low 1.03 | S. cerevisiae deletion strains, locus YJR075W, strain HOC1, active compounds read low 0.884 | S. cerevisiae deletion strains, locus YKL009W, strain mrt4, active compounds read low 0.989 | S. cerevisiae deletion strains, locus YKL068W, active compounds read low 1.01 | S. cerevisiae deletion strains, locus YKL085W, strain MDH1 (second series), active compounds read low 1.03 | S. cerevisiae deletion strains, locus YKL085W, strain MDH1, active compounds read low 1.03 | S. cerevisiae deletion strains, locus YKL190W, strain CNB1, active compounds read low 0.982 | S. cerevisiae deletion strains, locus YKR026C, strain gcn3, active compounds read low 0.992 | S. cerevisiae deletion strains, locus YKR091W, strain srl3, active compounds read low 0.987 | S. cerevisiae deletion strains, locus YLL001W, strain dnm1, active compounds read low 0.904 | S. cerevisiae deletion strains, locus YLL026W, active compounds read low 0.981 | S. cerevisiae deletion strains, locus YLL041C, strain sdh2, active compounds read low 0.993 | S. cerevisiae deletion strains, locus YLR058C, strain SHM2, active compounds read low 0.933 | S. cerevisiae deletion strains, locus YLR102C, strain apc9, active compounds read low 1.02 | S. cerevisiae deletion strains, locus YLR113W, strain HOG1, active compounds read low 0.915 | S. cerevisiae deletion strains, locus YLR221C, strain rsa3, active compounds read low 0.947 | S. cerevisiae deletion strains, locus YLR262C, strain YPT6 (second series), active compounds read low 1.1 | S. cerevisiae deletion strains, locus YLR268W, strain sec22, active compounds read low 1.01 | S. cerevisiae deletion strains, locus YLR320W, strain mms22, active compounds read low 0.951 | S. cerevisiae deletion strains, locus YLR330W, strain CHS5, active compounds read low 0.999 | S. cerevisiae deletion strains, locus YLR357W, strain rsc2, active compounds read low 0.935 | S. cerevisiae deletion strains, locus YLR371W, strain rom2, active compounds read low 1.01 | S. cerevisiae deletion strains, locus YLR384C, strain iki3, active compounds read low 0.987 | S. cerevisiae deletion strains, locus YML016C, strain PPZ1, active compounds read low 0.994 | S. cerevisiae deletion strains, locus YML032C, strain rad52, active compounds read low 0.947 | S. cerevisiae deletion strains, locus YML120C, strain ndi1, active compounds read low 0.998 | S. cerevisiae deletion strains, locus YML124C, strain tub3, active compounds read low 1.02 | S. cerevisiae deletion strains, locus YMR078C, strain ctf18, active compounds read low 1.02 | S. cerevisiae deletion strains, locus YMR125W, strain sto1, active compounds read low 0.923 | S. cerevisiae deletion strains, locus YMR129W, active compounds read low 1 | S. cerevisiae deletion strains, locus YMR205C, strain PFK2, active compounds read low 0.921 | S. cerevisiae deletion strains, locus YMR223W, strain ubp8, active compounds read low 0.935 | S. cerevisiae deletion strains, locus YMR307W, strain GAS1, active compounds read low 0.903 | S. cerevisiae deletion strains, locus YNL067W, strain RPL9B, active compounds read low 0.929 | S. cerevisiae deletion strains, locus YNL071W, strain lat1, active compounds read low 0.934 | S. cerevisiae deletion strains, locus YNL183C, strain NPR1, active compounds read low 0.872 | S. cerevisiae deletion strains, locus YNL233W, strain BNI4, active compounds read low 0.891 | S. cerevisiae deletion strains, locus YNL248C, strain rpa49, active compounds read low 0.917 | S. cerevisiae deletion strains, locus YNL250W, strain rad50, active compounds read low 1.03 | S. cerevisiae deletion strains, locus YNL271C, strain bni1, active compounds read low 1.01 | S. cerevisiae deletion strains, locus YNL298W, strain CLA4, active compounds read low 1 | S. cerevisiae deletion strains, locus YNL307C, strain MCK1, active compounds read low 0.999 | S. cerevisiae deletion strains, locus YNL322C, strain KRE1 (second series), active compounds read low 1.03 | S. cerevisiae deletion strains, locus YNR049C, strain mso1, active compounds read low 0.996 | S. cerevisiae deletion strains, locus YNR052C, strain pop2, active compounds read low 0.964 | S. cerevisiae deletion strains, locus YOL012C, strain htz1 1.87 | S. cerevisiae deletion strains, locus YOL147C, strain pex11, active compounds read low 1.02 | S. cerevisiae deletion strains, locus YOR001W, strain rrp6, active compounds read low 0.935 | S. cerevisiae deletion strains, locus YOR061W, strain CKA2, active compounds read low 0.941 | S. cerevisiae deletion strains, locus YOR069W, strain VPS5, active compounds read low 1 | S. cerevisiae deletion strains, locus YOR080W, strain dia2, active compounds read low 0.975 | S. cerevisiae deletion strains, locus YOR136W, strain idh2, active compounds read low 1.02 | S. cerevisiae deletion strains, locus YOR144C, strain elg1, active compounds read low 1.01 | S. cerevisiae deletion strains, locus YOR184W, strain ser1, active compounds read low 1.06 | S. cerevisiae deletion strains, locus YOR231W, strain MKK1, active compounds read low 0.869 | S. cerevisiae deletion strains, locus YOR265W, strain rbl2, active compounds read low 0.974 | S. cerevisiae deletion strains, locus YOR316C, strain cot1, active compounds read low 1.02 | S. cerevisiae deletion strains, locus YPL240C, strain hsp82, active compounds read low 0.981 | S. cerevisiae deletion strains, locus YPL241C, strain CIN2, active compounds read low 1.01 | S. cerevisiae deletion strains, locus YPL256C, strain CLN2, active compounds read low 0.95 | S. cerevisiae deletion strains, locus YPR119W, strain clb2, active compounds read low 1.03 | S. cerevisiae deletion strains, locus YPR141C, strain kar3, active compounds read low 1.02 | S. cerevisiae deletion strains, locus YPR167C, strain met16, active compounds read low 1.01 | S. cerevisiae deletion strains, strain wtn01, active compounds read low 0.937 | S. cerevisiae strains, strain wild type, active compounds read low 0.956
